This passage reports Potency, outcome and max response results from PubChem BioAssay (NCATS).

“And” between values parts separate entries of the source, which are not always exact repeats. Identical values can stand only once. Values without a mark were called inactive. Records with an inconclusive call do not appear. The source made the active and inactive calls. Unless noted, calls follow the shape of the dose curve; as a rule, active = well fitted curve in the direction sought with a large enough effect; inconclusive = small, poorly fitted or top-dose-only effect, or another doubt; inactive = no such curve, though single readings can be large; an effect the other way counts as inactive or inconclusive.

A short description of assay [1]: qHTS to identify inhibitors of the type 1 interferon - major histocompatibility complex class I in skeletal muscle: primary screen against the NCATS Mechanism Interrogation Plate v5.0 (MIPE) Libary (AID 1347411). Also: nearly all actives have a fitted effect of over 65% in size. Also: potency is read from the fitted curve at half-maximal effect. The gist of the method: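 Immortalized human myoblasts (C25cl48) with HiBit knocked into endogenous HLA-B*08:01 were stimulated with 4 ng/ml IFN-beta and given compounds in 11-point 1:3 titration from 46 uM. After 24 h at 37 C, lytic HiBiT luminescence was read.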
On the technique in general: qHTS replaces the single test concentration by a dilution series.

The target of assay [2] is Calcium and integrin-binding protein 1 (Homo sapiens) (UniProt Q99828). As to the kind of experiment: Validation qHTS for Identification of Calcium Integrin Binding protein 1 (CIB1) Competitor (AID 1508618). Also: % is scaled to controls: 0 for no effect and ±100 for the full control effect. The gist of the method: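 Displacement of FITC-alphaIIb peptide (100 nM) from CIB1-GST (1 uM) is monitored by polarization in quantitative HTS format; buffer carries 5 mM CaCl2 and 125 mM NaCl at pH 7.4, incubations are at room temperature.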
Chain of Calcium and integrin-binding protein 1 (Homo sapiens) (Q99828 whole entry, looked up): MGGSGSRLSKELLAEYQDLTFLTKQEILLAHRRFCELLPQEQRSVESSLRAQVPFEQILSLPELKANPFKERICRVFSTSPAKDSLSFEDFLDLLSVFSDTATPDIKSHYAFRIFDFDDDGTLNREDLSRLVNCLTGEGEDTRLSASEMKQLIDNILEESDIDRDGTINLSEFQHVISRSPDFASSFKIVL

Assay [3] shares this target. The experiment in a line: Primary qHTS for Identification of Calcium Integrin Binding Protein 1 (CIB1) Competitor (AID 1508620). Also: top concentration of the series differs between compounds; % is scaled to controls: 0 for no effect and ±100 for the full control effect. An outline of the steps: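 Fluorescence polarization competition: GST-tagged CIB1 (1 uM final) preincubated with compound 15 min at room temperature, then FITC-labelled alphaIIb peptide (100 nM final) added. After 15 min at room temperature, polarization read at Ex 480/Em 540.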

Assay [4] in a line: Primary qHTS for small molecule stabilizers of the endoplasmic reticulum resident proteome: Secreted ER Calcium Modulated Protein (SERCaMP) assay (AID 1508630). Also: % is scaled to controls: 0 for no effect and ±100 for the full control effect. The gist of the method:
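GLuc-SERCaMP-expressing SH-SY5Y cells, pretreated 16 h with compound, are challenged with thapsigargin to empty ER calcium stores; after 4 h, coelenterazine is added directly to the medium and luminescence is imaged.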

For the next assay, the target named is Papain (Carica papaya) (UniProt P00784). As to the kind of experiment: Primary qHTS assay for inhibitors of the protease papain (AID 1645873).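 Also: papain turnover of Z-FR-AMC read as the AMC fluorescence gain over 10 min.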 Also: potency is read from the fitted curve at half-maximal effect.
Chain of Papain (Carica papaya) (P00784 whole entry, looked up, the tested form may be a part): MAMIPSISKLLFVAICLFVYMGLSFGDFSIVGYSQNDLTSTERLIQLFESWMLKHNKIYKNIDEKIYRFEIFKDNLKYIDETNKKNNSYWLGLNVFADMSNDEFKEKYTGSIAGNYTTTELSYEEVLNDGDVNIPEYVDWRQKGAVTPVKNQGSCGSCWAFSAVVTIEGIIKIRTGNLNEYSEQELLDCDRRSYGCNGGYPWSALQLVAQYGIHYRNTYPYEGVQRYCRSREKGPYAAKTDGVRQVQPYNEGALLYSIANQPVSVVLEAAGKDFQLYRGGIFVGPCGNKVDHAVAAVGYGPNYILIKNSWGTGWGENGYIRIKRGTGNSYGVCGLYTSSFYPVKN
Assay [5] is described as follows: Primary qHTS for inhibitors of nuclear receptor binding SET domain protein 2 (NSD2) in an isogenic RCH-ACV NSD2 p.E1099K mutant (9B) (AID 1645876). Also: nearly all actives have a fitted effect of over 70% in size. Also: potency is read from the fitted curve at half-maximal effect.
Assay [6] concerns the target Protein phosphatase 1D (Homo sapiens) (UniProt O15297). The experiment in a line: RapidFire Mass Spectrometry qHTS Assay for Modulators of WT P53-Induced Phosphatase 1 (WIP1) (AID 1347424).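 Also: amount of dephosphorylated VEPPL-S-QETFS peptide product formed by WIP1; series mostly up to about 63 µM; plate controls were DMSO wells for no effect and GSK830371 inhibitor control at 10 µM for full effect.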 The gist of the method:
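10 nM WIP1 preincubated with compounds 1 hr at room temperature in pH 7.5 Tris buffer with 30 mM MgCl2, 1 mM TCEP; 2 uM VEPPL-pS-QETFS phosphopeptide for 5 min, formic acid quench; dephosphorylated product quantified by RapidFire MS against labelled standard.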

Assay [7] shares this target. The experiment in a line: Rhodamine-PBP qHTS Assay for Modulators of WT P53-Induced Phosphatase 1 (WIP1) (AID 1347425). Also: % of control where 0% means no effect. An outline of the steps:
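5 nM WIP1 + 10 uM Rh-PBP, 50 mM Tris pH 7.5, 30 mM MgCl2, 1 mM TCEP, 0.1 mM EGTA, BSA; cpds pinned, 1 hr RT; + 10 uM phosphopeptide; fluorescence 1-min reads x 11 min; delta = f1 - f0.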

The nature of assay [8]: Primary qHTS for inhibitors of La Crosse Virus (LACV) - induced cell death in SH-SY5Y cells (AID 1508616). Also: potency is read from the fitted curve at half-maximal effect. An outline of the steps: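 SH-SY5Y cells (6000/well) plated 24 h, then given compounds by pin transfer and LACV at 0.01 MOI for 6 days at 37C. Viability measured by ATPLite luminescence, normalized to infected DMSO and uninfected DMSO.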
The nature of assay [9]: A High-Content qHTS Against Drug Library for the Identification of Small Molecules that Inhibit DYT1 Early Onset Primary Dystonia-Associated Cell Pathology (AID 1645839; calls by dose curve; also: series mostly up to about 46 µM). An outline of the steps: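 Flp-In T-REx 293 cells with tetracycline-inducible EGFP-delE hTOR1A (WT EGFP-hTOR1A as reference), 800 cells/well; compound added with tetracycline, 48 h at 37 C. Fixed, permeabilized cells imaged; %pathology (punctate TorsinA) primary, cell count counterscreen.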

The target in assay [10] is Cytochrome P450 2D6 (Homo sapiens) (UniProt P10635). As to the kind of experiment: Cytochrome P450 family 2 subfamily D member 6 (CYP2D6) small molecule antagonists: luciferase biochemical (cell-free) qHTS assay (AID 1645840; active = well fitted curve in the direction sought with a large enough effect in the repeat runs; an effect the other way counts as inactive or inconclusive; also: nearly all actives have a fitted effect of over 55% in size; also: potency is read from the fitted curve at half-maximal effect). An outline of the steps: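 P450-Glo luminescent screen: recombinant CYP2D6 enzyme–proluciferin substrate mix preincubated with compound 10 min at room temperature, then NADPH regeneration added for 1 h at room temperature. Detection reagent added for 20 min; luciferin light read as relative luminescence units.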
Chain of Cytochrome P450 2D6 (Homo sapiens) (P10635 whole entry, looked up): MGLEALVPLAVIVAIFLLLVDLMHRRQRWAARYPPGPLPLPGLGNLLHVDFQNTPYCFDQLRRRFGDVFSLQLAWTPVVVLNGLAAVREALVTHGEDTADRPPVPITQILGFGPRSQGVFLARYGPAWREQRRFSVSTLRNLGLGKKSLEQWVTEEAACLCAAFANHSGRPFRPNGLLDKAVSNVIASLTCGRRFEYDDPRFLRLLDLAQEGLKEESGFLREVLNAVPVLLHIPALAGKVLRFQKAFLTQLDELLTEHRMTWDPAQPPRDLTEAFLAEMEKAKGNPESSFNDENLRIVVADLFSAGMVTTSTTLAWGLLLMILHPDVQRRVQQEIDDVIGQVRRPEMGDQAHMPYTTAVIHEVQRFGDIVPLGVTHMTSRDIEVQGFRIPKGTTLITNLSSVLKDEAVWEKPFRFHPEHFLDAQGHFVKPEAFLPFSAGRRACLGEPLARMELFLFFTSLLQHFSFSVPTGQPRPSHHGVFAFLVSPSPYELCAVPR

Assay [11] addresses Cytochrome P450 2C9 (Homo sapiens) (UniProt P11712). As to the kind of experiment: Cytochrome P450 family 2 subfamily C member 9 (CYP2C9) small molecule antagonists: luciferase biochemical (cell-free) qHTS assay (AID 1645842; active = well fitted curve in the direction sought with a large enough effect in the repeat runs; an effect the other way counts as inactive or inconclusive; also: series mostly up to about 57 µM; % is scaled to controls: 0 for no effect and ±100 for the full control effect; nearly all actives have a fitted effect of over 55% in size). The gist of the method:
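Luminescence, after 20 min with luciferin detection reagent, reflected CYP2C9 turnover during a 1 h NADPH-driven reaction at 37C. Enzyme-substrate mix contained 0.4% bovine serum albumin and was preincubated with compound 10 min at room temperature.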

In assay [12] the target is Single-stranded DNA cytosine deaminase (Homo sapiens) (UniProt Q9GZX7). The experiment in a line: Validation qHTS assay for inhibitors of Activation Induced Cytidine Deaminase (AID): AID signal (AID 1347429). Also: % is scaled to controls: 0 for no effect and ±100 for the full control effect. The gist of the method:
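FRET deamination assay: 1 uM AID (4/3x stock) with UDG, compound up to 114 uM, then 250 nM DJC20/DJC23 substrate (4x stock) for 4 hr at room temperature. NaOH added, 30 min; fluorescence read 540/590 nm.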

Assay [13] can be described thus: Counterscreen qHTS for small molecule stabilizers of the endoplasmic reticulum resident proteome: GLuc-NoTag assay (AID 1508627). Also: potency is read from the fitted curve at half-maximal effect. An outline of the steps:
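SH-SY5Y cells stably expressing constitutively secreted GLuc without SERCaMP tag, exposed to compound for 19 hr, then to 100 nM thapsigargin for 4 hr at 37C. Medium luciferase was read by coelenterazine luminescence without lysis.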
(Counterscreens check selectivity or assay interference.)

A short description of assay [14]: Confirmatory qHTS for small molecule stabilizers of the endoplasmic reticulum resident proteome: Secreted ER Calcium Modulated Protein (SERCaMP) assay (AID 1508628). Also: potency is read from the fitted curve at half-maximal effect; nearly all actives have a fitted effect of over 40% in size. The gist of the method: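 SH-SY5Y cells stably expressing GLuc-SERCaMP, treated 16 h with compound (primary 1.53, 7.67, 38.3 uM; confirmation 11 concentrations, up to 76.6 uM), then 100 nM thapsigargin for 4 h. Secreted Gaussia luciferase in medium read by coelenterazine luminescence.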

The nature of assay [15]: Cell Viability qHTS for small molecule stabilizers of the endoplasmic reticulum resident proteome (AID 1508629). To be noted: cell viability counter-screen, 100 nM thapsigargin for final 4 h.
The target of assay [16] is Cytochrome P450 3A4 (Homo sapiens) (UniProt P08684). The experiment in a line: Cytochrome P450 family 3 subfamily A member 4 (CYP3A4) small molecule antagonists: luciferase qHTS assay (AID 1645841; active = well fitted curve in the direction sought with a large enough effect in the repeat runs; an effect the other way counts as inactive or inconclusive; also: nearly all actives have a fitted effect of over 45% in size). An outline of the steps: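 P450-Glo CYP3A4 enzyme with proluciferin substrate preincubated 10 min with compound at room temperature, then NADPH regeneration 1 h. Luciferin detection reagent added for 20 min; luminescence recorded. Ketoconazole positive control.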
Chain of Cytochrome P450 3A4 (Homo sapiens) (P08684 whole entry, looked up): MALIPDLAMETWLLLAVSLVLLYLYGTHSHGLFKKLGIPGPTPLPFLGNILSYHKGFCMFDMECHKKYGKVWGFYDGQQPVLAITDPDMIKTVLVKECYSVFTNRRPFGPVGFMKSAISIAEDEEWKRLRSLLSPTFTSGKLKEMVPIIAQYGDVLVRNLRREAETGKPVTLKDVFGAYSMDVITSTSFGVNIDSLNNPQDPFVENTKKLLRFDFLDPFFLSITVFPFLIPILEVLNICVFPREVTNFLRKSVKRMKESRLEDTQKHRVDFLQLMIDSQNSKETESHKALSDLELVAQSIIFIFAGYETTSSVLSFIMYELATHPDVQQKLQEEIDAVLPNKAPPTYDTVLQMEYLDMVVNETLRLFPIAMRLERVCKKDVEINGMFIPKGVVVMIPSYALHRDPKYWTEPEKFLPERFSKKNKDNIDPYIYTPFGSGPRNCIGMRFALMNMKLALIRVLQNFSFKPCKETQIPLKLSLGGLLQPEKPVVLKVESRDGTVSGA

Assay [17] in a line: Validation qHTS assay for inhibitors of Activation Induced Cytidine Deaminase (AID): UDG Counterscreen signal (AID 1347427). Also: 0% is about no effect. The gist of the method:
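Counterscreen read of UDG activity (2 U/mL, 4/3x) in the FRET deamination format with AID (1 uM, 4/3x), DJC20/DJC23 substrates (250 nM, 4x), 4 h at room temperature. NaOH stop, fluorescence at 560 ex/665 em.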

Chain of Protein phosphatase 1D (Homo sapiens) (O15297 whole entry, looked up): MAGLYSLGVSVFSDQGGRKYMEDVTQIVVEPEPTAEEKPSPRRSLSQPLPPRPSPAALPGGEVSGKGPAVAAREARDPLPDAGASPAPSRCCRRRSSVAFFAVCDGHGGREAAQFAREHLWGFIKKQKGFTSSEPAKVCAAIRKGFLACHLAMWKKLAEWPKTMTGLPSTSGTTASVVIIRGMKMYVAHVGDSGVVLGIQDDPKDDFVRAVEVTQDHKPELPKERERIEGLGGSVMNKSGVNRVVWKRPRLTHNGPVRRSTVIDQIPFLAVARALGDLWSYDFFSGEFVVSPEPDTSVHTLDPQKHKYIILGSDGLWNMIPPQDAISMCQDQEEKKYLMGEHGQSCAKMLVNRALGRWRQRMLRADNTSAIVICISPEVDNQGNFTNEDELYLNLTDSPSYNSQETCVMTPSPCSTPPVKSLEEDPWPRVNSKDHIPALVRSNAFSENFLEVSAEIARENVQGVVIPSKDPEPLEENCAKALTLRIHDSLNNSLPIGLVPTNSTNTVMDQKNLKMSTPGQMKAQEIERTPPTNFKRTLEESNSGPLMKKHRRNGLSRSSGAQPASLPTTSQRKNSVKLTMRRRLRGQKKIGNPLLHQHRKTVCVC
Chain of Single-stranded DNA cytosine deaminase (Homo sapiens) (Q9GZX7 whole entry, looked up): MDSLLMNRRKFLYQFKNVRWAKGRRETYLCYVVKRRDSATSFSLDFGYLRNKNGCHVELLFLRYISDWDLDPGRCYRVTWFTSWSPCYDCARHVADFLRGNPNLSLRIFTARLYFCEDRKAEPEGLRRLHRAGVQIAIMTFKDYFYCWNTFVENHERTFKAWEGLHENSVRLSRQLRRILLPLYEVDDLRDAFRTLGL
Chain of Cytochrome P450 2C9 (Homo sapiens) (P11712 whole entry, looked up): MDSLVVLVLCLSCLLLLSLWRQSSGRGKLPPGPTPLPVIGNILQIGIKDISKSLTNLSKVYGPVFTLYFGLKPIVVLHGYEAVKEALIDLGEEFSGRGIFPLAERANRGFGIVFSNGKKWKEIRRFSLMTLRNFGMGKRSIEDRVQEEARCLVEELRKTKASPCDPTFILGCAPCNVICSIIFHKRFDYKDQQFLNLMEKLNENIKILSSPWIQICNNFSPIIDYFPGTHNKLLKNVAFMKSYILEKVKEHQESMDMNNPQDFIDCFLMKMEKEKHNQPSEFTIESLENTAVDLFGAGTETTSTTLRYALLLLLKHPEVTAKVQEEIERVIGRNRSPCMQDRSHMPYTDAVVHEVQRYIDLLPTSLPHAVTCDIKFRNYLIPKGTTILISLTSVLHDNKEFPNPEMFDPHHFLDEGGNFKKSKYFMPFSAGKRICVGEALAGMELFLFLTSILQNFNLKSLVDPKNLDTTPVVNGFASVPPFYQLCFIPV

As to `Clc1ccc2c(N3CCN(CCCN4CCN(c5ccnc6cc(Cl)ccc56)CC4)CC3)ccnc2c1`, the Potency result (in assay [1]; in [3]; in [4]; in the assay with Papain (Carica papaya); in assay [5]) was “inactive” throughout. In assay [2], the result was inactive.

Take `C[Se]CCC(N)C(=O)O` (stereo unspecified): the Potency result in assay [1], in [3], in assay [4] and in [5] was “inactive” in each case.

Turning to `CCOC(=O)C1=C(O)C(=O)N(Cc2ccccc2)C1`, the Potency result (in assay [1]; in [3]; in [4]; in the assay with Papain (Carica papaya); in [5]) was “inactive” throughout. Moreover, in [2], the result was inactive.

Regarding `CN(c1nccc(=O)[nH]1)C1CCN(c2nc3ccccc3n2Cc2ccc(F)cc2)CC1`, the Potency entry in assay [6], in [8], in [3], in assay [4] and in [9] was “inactive” each time. Moreover, in assay [7], the outcome was inactive. In assay [10], the Potency was 12.3 µM (active).

Consider `Cc1cccc(-c2[nH]ncc2-c2ccc3ncccc3n2)n1`, for which the Potency result in assay [1] and in assay [4] was “inactive” each time. The outcome in assay [2] was inactive.

On to `Cc1cc(Cl)ccc1OCCCC(=O)NO`, for which the Potency entry (in assay [1]; in assay [3]; in assay [4]; with Papain (Carica papaya)) was “inactive” each time. In addition, the outcome in [2] was inactive. In assay [5], the Potency is 1.48 µM (active).

As for `CC(C)c1nc(CN(C)C(=O)N[C@H](C(=O)N[C@@H](Cc2ccccc2)C[C@H](O)[C@H](Cc2ccccc2)NC(=O)OCc2cncs2)C(C)C)cs1`, the Potency entry in assay [6], in [8], in [3] and in [4] was “inactive” in each case. The molecule was classed as inactive in [7].

For the molecule `CCCCCCCCCCCCCCCCCCCCCCO`, the Potency entry in [1], in [4] and in [5] was “inactive” in each case.

With `COc1ccc(C2(C#N)CCC(C(=O)O)CC2)cc1OC1CCCC1` (stereo unspecified), the Potency entry in assay [1], in assay [3], in assay [4], in [10], in assay [11] and in [5] was “inactive” in each case.

Take `C[C@H](Cc1ccc(O)c(O)c1)[C@@H](C)Cc1ccc(O)c(O)c1`: the Potency result (in assay [1]; in assay [4]; in the assay with Papain (Carica papaya)) was “inactive” in each case. Moreover, the call in [12] and in [2] was inactive. In addition, the Potency was 1 µM (active) in [8]; 35.5 µM (active) in assay [13]; 7.94 µM (active) in [14]; 13.2 µM (active) and 7.31 µM (active) in assay [5]. Also, in [15], the max response was -16.2%.

For the molecule `CN(C)c1ccc2nc3ccc(=[N+](C)C)cc-3sc2c1`, the Potency was 18.6 µM (active) in assay [1]; 1.32 µM (active) and 2.37 µM (active) in assay [5]. The Potency entry in assay [8] and in assay [4] was “inactive” in each case.

With `CC(=O)NC[C@H]1CN(c2ccc(N3CCOCC3)c(F)c2)C(=O)O1`, the Potency result (in [1]; in [4]; in [10]; in the assay with Papain (Carica papaya); in assay [5]) was “inactive” in each case. Besides, the molecule was classed as inactive in assay [16].

In the case of `CC1(C)CCC(C)(C)c2cc(NC(=O)c3ccc(C(=O)O)cc3)ccc21`, the Potency entry in assay [1], in [8], in assay [3], in [13], in assay [4] and in [10] was “inactive” each time. Moreover, the Potency result in assay [11] is “inactive”.

`Cc1cc(C2CCCCC2)n(O)c(=O)c1`: in assay [7], the molecule was called inactive. For the same molecule, the Potency entry in assay [3], in [4], in assay [10] and in [11] was “inactive” in each case. The Potency in assay [5] was 5.8 µM (active) and 266 nM (active) and 7.42 µM (active).

On to `CC(C)c1ccc2c(c1)c(SC(C)(C)C)c(CC(C)(C)C(=O)O)n2Cc1ccc(Cl)cc1`, for which the Potency result (in assay [17]; in assay [3]; in [4]; in the assay with Papain (Carica papaya); in [5]) was “inactive” in each case. In addition, the outcome in assay [12] was inactive.

On to `COC(=O)C1=C(C)NC(C)=C(C(=O)OC(C)C)C1c1cccc2nonc12` (stereo unspecified), for which the call in assay [7] was inactive. Moreover, the Potency entry in [8], in assay [3] and in assay [4] was “inactive” throughout.

As for `NC(=NCc1ccccc1)NC(=O)c1nc(Cl)c(N)nc1N`, the Potency result in assay [17], in assay [8], in assay [3], in [4] and in assay [11] was “inactive” each time. Further, the call in [12] and in [2] was inactive. For the same molecule, the Potency in assay [10] was 5.35 µM (active); in the assay with Papain (Carica papaya), 31.6 µM (active); in assay [5], 13.2 µM (active).

On to `CCN(CC)CCOc1ccc(Nc2ncc3cc(-c4c(Cl)cccc4Cl)c(=O)n(C)c3n2)cc1`, for which, in assay [4], the Potency entry was “inactive”. Further, in [5], the Potency is 0.417 µM (active).
